Values joined by “and” are separate entries in the source; they are usually repeats but may differ in a detail not shown here. Equal entries are not always repeated. Records with an inconclusive call do not appear. Active and inactive are the calls of the source. How the source made its calls: active means hit-call score of the fitted dose curve at least 0.9, where 1 is the maximum; inconclusive means response in the unintended direction; inactive means score below 0.9.
Assays:
[1] = molecular target: human Endothelin Receptor Type A (ETA), EDNRA (gene 1909) (UniProt P25101); assay: NVS_GPCR_hETA: NovaScreen (NVS) G Protein-Coupled Receptor Assay for human Endothelin Receptor Type A (ETA) (AID 2283265)
Sequence of human Endothelin Receptor Type A (ETA), EDNRA (gene 1909) (P25101 whole entry, looked up): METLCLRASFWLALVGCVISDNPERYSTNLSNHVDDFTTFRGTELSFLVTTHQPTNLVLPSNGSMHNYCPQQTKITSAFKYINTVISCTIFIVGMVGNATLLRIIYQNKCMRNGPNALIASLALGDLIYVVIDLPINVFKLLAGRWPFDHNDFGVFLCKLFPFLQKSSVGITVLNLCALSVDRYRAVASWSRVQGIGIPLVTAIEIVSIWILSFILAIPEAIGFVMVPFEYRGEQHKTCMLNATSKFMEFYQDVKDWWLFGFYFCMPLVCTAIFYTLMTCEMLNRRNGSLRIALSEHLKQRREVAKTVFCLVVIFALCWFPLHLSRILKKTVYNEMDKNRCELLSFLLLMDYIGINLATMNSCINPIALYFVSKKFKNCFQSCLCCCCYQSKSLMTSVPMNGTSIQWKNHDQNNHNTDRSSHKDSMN
In short: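 Binding of radioligand to membrane protein extracted from SH-SY5Y cells was read by filtration and scintillation after 3 h. Compounds were screened at 25 uM in duplicate, with hits followed up in singleton concentration series to 50 uM.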

[2] = molecular target: human Endothelin Receptor Type B (ETB), EDNRB (gene 1910) (UniProt P24530); assay: NVS_GPCR_hETB: NovaScreen (NVS) G Protein-Coupled Receptor Assay for human Endothelin Receptor Type B (ETB) (AID 2283267)
Sequence of human Endothelin Receptor Type B (ETB), EDNRB (gene 1910) (P24530 whole entry, looked up): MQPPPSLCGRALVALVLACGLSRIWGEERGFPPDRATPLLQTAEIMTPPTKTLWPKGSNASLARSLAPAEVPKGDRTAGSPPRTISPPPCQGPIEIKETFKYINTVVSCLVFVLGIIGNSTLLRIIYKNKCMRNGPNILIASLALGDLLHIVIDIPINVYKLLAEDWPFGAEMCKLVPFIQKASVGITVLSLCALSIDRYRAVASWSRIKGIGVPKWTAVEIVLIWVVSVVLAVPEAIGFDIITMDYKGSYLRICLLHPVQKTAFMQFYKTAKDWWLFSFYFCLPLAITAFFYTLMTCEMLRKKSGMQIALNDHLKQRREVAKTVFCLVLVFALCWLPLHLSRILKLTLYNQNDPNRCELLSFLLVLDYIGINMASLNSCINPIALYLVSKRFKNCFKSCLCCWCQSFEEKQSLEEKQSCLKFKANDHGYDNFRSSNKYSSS
In short: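 Filter-based scintillation readout of radioligand displacement, 4 h, using membranes from human astrocytoma cells. Actives from a 25 uM duplicate screen were retested in concentration-response (top 50 uM) relative to DMSO baseline.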

[3] = molecular target: human Leukotriene B4 Receptor 1 (LTB4-BLT1), LTB4R (gene 1241) (UniProt Q15722); assay: NVS_GPCR_hLTB4_BLT1: NovaScreen (NVS) G Protein-Coupled Receptor Assay for human Leukotriene B4 Receptor 1 (LTB4-BLT1) (AID 2283271)
Sequence of human Leukotriene B4 Receptor 1 (LTB4-BLT1), LTB4R (gene 1241) (Q15722 whole entry, looked up): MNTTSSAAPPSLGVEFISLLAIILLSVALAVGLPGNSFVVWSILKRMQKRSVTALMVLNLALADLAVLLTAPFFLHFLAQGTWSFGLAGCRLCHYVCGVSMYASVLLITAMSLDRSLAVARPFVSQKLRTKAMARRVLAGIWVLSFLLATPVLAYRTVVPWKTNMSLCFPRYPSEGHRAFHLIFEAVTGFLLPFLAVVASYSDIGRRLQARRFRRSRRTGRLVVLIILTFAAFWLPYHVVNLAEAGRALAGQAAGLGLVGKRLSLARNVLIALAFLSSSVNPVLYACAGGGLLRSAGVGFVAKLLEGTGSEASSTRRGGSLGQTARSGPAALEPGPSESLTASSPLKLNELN
In short: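 Cell-free human neutrophil receptor preparation, 1 h exposure, radioligand binding read by filter scintillation counting. Single 25 uM duplicate screen, then concentration series topping at 50 uM; binding loss scored against DMSO baseline.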

[4] = molecular target: human Neurokinin, NK2 Receptor, TACR2 (gene 6865) (UniProt P21452); assay: NVS_GPCR_hNK2: NovaScreen (NVS) G Protein-Coupled Receptor Assay for human Neurokinin, NK2 Receptor (AID 2283278);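 further: actives reduce bound radioligand signal relative to DMSO baseline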
Sequence of human Neurokinin, NK2 Receptor, TACR2 (gene 6865) (P21452 whole entry, looked up): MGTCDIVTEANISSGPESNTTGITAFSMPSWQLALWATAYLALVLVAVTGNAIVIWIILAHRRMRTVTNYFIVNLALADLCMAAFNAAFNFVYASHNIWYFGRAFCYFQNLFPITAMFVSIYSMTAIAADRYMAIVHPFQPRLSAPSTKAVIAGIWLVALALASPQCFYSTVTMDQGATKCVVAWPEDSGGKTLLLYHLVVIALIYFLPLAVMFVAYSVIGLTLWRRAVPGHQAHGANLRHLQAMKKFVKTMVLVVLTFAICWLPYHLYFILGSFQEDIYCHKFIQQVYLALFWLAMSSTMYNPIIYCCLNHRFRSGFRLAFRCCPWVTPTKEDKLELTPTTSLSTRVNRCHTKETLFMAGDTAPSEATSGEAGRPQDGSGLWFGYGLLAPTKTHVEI
In short: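 Cell-free radioligand binding using receptor protein extracted from CHO cells; readings taken 4 hours after chemical dosing by filter-based scintillation counting. Primary screen ran single concentration (25 uM) in duplicate; actives followed up in concentration series, loss-of-signal versus DMSO baseline.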

[5] = molecular target: human Thromboxane A2 Receptor (TXA2), TBXA2R (gene 6915) (UniProt P21731); assay: NVS_GPCR_hTXA2: NovaScreen (NVS) G Protein-Coupled Receptor Assay for human Thromboxane A2 Receptor (TXA2) (AID 2283282);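 further: actives reduce bound radioligand signal relative to DMSO baseline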
Sequence of human Thromboxane A2 Receptor (TXA2), TBXA2R (gene 6915) (P21731 whole entry, looked up): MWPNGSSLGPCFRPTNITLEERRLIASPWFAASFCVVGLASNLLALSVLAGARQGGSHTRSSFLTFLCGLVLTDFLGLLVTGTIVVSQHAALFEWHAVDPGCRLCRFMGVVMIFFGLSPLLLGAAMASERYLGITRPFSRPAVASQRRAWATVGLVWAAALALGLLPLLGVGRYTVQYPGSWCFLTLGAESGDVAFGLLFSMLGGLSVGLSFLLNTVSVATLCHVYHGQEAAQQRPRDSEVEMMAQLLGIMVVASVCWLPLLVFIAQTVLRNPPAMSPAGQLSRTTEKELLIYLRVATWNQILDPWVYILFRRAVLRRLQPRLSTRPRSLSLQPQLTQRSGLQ
In short: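 Cell-free radioligand binding on membrane protein from human platelets; radioligand displacement read by filter-based scintillation counting after 1 h. Primary screen in duplicate at 25 uM, actives then run in concentration series; loss of signal versus DMSO.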

[6] = molecular target: mouse Cholecystokinin, CCK1 Receptor (CCKA), Cckar (gene 12425) (UniProt O08786); assay: NVS_GPCR_mCCKAPeripheral: NovaScreen (NVS) G Protein-Coupled Receptor Assay for mouse Cholecystokinin, CCK1 Receptor (CCKA) (AID 2283285)
Sequence of mouse Cholecystokinin, CCK1 Receptor (CCKA), Cckar (gene 12425) (O08786 whole entry, looked up): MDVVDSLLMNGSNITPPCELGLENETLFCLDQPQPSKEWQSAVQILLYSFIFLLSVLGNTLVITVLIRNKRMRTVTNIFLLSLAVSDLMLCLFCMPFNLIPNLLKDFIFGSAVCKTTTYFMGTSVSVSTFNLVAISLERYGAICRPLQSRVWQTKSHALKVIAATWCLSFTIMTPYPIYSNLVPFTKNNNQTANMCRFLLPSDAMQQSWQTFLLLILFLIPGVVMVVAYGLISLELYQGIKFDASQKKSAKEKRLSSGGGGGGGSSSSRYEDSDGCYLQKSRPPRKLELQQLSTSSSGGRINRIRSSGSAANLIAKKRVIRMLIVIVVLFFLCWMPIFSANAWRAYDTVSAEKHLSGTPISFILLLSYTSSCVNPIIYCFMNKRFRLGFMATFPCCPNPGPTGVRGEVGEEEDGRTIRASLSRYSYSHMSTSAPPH
In short: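 Chemicals were first screened in duplicate at 25 uM, with those meeting threshold (e.g., 30% inhibition) retested in singleton concentration series to 50 uM maximum. Binding of radioligand to mouse pancreatic membranes was read after 2 h by filtration and scintillation counting.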

[7] = molecular target: human Opioid Receptor Delta 1 (Opiate D1), OPRD1 (gene 4985) (UniProt P41143); assay: NVS_GPCR_hOpiate_D1: NovaScreen (NVS) G Protein-Coupled Receptor Assay for human Opioid Receptor Delta 1 (Opiate D1) (AID 2283280)
Sequence of human Opioid Receptor Delta 1 (Opiate D1), OPRD1 (gene 4985) (P41143 whole entry, looked up): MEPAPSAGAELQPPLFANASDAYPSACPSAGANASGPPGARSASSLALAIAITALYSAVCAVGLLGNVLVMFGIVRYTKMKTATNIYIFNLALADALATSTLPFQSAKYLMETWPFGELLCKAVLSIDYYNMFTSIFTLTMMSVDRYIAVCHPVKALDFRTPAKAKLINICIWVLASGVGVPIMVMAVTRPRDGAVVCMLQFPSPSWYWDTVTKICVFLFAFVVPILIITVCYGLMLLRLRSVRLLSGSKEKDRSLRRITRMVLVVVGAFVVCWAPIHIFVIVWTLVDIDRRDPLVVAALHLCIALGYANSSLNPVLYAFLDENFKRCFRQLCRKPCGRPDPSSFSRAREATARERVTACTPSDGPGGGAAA
In short: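 Membrane preparations from CHO cells bearing the human receptor were incubated 1 h with test chemical, and bound radioligand was counted after filtration. Actives from 25 uM duplicate screening were retested in concentration-response.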

[8] = molecular target: rat Serotonin, 5-Hydroxytryptamine Receptor 1 (5HT1), Non-Selective Binding, Htr1a (gene 24473) (UniProt P19327); assay: NVS_GPCR_r5HT1_NonSelective: NovaScreen (NVS) G Protein-Coupled Receptor Assay for rat Serotonin, 5-Hydroxytryptamine Receptor 1 (5HT1), Non-Selective Binding (AID 2283286)
Sequence of rat Serotonin, 5-Hydroxytryptamine Receptor 1 (5HT1), Non-Selective Binding, Htr1a (gene 24473) (P19327 whole entry, looked up): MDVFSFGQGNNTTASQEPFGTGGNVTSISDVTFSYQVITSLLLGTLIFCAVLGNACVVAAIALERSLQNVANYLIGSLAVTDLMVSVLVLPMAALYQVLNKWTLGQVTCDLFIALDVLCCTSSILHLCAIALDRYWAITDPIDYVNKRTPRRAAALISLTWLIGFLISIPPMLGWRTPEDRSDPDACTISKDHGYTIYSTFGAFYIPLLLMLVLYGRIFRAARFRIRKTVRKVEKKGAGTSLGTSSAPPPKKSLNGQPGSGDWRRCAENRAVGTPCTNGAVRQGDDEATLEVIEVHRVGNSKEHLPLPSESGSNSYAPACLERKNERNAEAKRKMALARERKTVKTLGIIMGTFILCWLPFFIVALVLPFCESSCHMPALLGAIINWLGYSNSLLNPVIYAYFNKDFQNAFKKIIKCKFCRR
In short: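 Binding of a radioligand to rat cortex membranes is read by filtration and scintillation counting after 1 h. Compounds were screened at 25 uM in duplicate. Actives were then titrated to a top of 50 uM. DMSO is the baseline.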

[9] = molecular target: human Neurotensin Receptor (NTS), NTSR1 (gene 4923) (UniProt P30989); assay: NVS_GPCR_hNTS: NovaScreen (NVS) G Protein-Coupled Receptor Assay for human Neurotensin Receptor (NTS) (AID 2283279)
Sequence of human Neurotensin Receptor (NTS), NTSR1 (gene 4923) (P30989 whole entry, looked up): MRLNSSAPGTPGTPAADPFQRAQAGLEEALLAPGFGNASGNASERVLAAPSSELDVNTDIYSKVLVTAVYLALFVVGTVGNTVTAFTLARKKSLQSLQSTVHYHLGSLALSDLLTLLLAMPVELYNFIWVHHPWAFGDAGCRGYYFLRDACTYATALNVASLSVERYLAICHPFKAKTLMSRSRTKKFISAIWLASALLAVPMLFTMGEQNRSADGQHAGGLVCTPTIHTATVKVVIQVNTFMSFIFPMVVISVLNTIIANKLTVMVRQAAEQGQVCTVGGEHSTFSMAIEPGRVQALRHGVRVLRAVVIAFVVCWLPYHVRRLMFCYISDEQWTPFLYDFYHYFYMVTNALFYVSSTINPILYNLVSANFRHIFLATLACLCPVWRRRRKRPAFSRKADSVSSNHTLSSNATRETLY
In short: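 Compounds competed with a radiolabelled ligand for binding to CHO-derived human neurotensin receptor; bound signal counted after filtration, 1 h. Screened first at a single concentration of 25 uM in duplicate, then concentration series to 50 uM maximum for actives.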

[10] = molecular target: human Dopamine Receptor D4.4 (DRD4.4), DRD4 (gene 1815) (UniProt P21917); assay: NVS_GPCR_hDRD4.4: NovaScreen (NVS) G Protein-Coupled Receptor Assay for human Dopamine Receptor D4.4 (DRD4.4) (AID 2283264)
Sequence of human Dopamine Receptor D4.4 (DRD4.4), DRD4 (gene 1815) (P21917 whole entry, looked up): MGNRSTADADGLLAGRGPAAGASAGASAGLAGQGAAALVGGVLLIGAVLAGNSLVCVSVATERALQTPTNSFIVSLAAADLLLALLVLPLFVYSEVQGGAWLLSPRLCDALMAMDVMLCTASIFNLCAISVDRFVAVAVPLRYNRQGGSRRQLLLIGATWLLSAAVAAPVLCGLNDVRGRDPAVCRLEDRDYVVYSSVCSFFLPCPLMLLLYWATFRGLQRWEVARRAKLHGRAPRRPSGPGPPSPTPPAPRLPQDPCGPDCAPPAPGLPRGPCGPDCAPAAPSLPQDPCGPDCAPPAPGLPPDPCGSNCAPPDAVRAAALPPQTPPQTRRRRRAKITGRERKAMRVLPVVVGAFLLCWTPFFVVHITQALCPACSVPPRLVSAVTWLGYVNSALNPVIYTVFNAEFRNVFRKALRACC
In short: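 Filter-binding assay with a tritiated or iodinated ligand, cell-free receptor prepared from CHO, 1 hour. Loss of bound radioactivity versus DMSO; single 25 uM duplicate screen, then concentration-response for actives.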

[11] = molecular target: Muscarinic acetylcholine receptor M3 (Homo sapiens) (UniProt P20309); assay: NVS_GPCR_hM3: NovaScreen (NVS) G Protein-Coupled Receptor Assay for human Muscarinic, M3 Receptor (AID 2283272)
In short: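 Radioligand displacement binding on human M3 receptor in CHO-derived membranes, 1 h incubation, filter-based scintillation counting. Primary screen in duplicate at 25 uM; actives followed up in concentration series; loss of signal versus DMSO.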

[12] = molecular target: Muscarinic acetylcholine receptor M2 (Homo sapiens) (UniProt P08172); assay: NVS_GPCR_hM2: NovaScreen (NVS) G Protein-Coupled Receptor Assay for human Muscarinic, M2 Receptor (AID 2283273)
In short: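 Filter-based radiodetection read bound radioligand 1 h after dosing CHO-derived membrane protein. Single-concentration duplicates (25 uM) first, then concentration-response for actives; signal loss versus DMSO scored.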

[13] = molecular target: Muscarinic acetylcholine receptor M5 (Homo sapiens) (UniProt P08912); assay: NVS_GPCR_hM5: NovaScreen (NVS) G Protein-Coupled Receptor Assay for human Muscarinic, M5 Receptor (AID 2283275)
In short: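 Chemicals passing a primary duplicate screen at 25 uM were run as singleton concentration series, maximum 50 uM. Displacement of a specific radioligand from CHO-extracted receptor was read by filter scintillation after 1 h, relative to DMSO.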

[14] = molecular target: human Neuropeptide Receptor Y1 (NPY1), NPY1R (gene 4886) (UniProt P25929); assay: NVS_GPCR_hNPY1: NovaScreen (NVS) G Protein-Coupled Receptor Assay for human Neuropeptide Receptor Y1 (NPY1) (AID 2283276)
Sequence of human Neuropeptide Receptor Y1 (NPY1), NPY1R (gene 4886) (P25929 whole entry, looked up): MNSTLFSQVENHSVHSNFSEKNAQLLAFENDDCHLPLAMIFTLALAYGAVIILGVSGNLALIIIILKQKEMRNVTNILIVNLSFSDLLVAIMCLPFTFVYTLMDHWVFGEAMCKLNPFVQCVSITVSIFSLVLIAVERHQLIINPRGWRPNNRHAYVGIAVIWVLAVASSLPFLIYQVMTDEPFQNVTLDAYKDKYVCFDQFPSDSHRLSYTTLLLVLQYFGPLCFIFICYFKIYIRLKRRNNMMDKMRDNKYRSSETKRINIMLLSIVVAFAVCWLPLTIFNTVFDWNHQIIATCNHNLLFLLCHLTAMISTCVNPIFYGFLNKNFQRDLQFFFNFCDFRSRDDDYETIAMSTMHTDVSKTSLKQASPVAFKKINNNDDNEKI
In short: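 Displacement of specific radioligand from NPY1 receptor of SK-N-MC origin, read by filtration and scintillation after 1 h. Compounds first tested at 25 uM in duplicate, then actives in concentration series; signal loss relative to DMSO.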

[15] = molecular target: human Orphanin, Opioid Related Nociceptin Receptor 1 (ORL1), OPRL1 (gene 4987) (UniProt P41146); assay: NVS_GPCR_hORL1: NovaScreen (NVS) G Protein-Coupled Receptor Assay for human Orphanin, Opioid Related Nociceptin Receptor 1 (ORL1) (AID 2283283)
Sequence of human Orphanin, Opioid Related Nociceptin Receptor 1 (ORL1), OPRL1 (gene 4987) (P41146 whole entry, looked up): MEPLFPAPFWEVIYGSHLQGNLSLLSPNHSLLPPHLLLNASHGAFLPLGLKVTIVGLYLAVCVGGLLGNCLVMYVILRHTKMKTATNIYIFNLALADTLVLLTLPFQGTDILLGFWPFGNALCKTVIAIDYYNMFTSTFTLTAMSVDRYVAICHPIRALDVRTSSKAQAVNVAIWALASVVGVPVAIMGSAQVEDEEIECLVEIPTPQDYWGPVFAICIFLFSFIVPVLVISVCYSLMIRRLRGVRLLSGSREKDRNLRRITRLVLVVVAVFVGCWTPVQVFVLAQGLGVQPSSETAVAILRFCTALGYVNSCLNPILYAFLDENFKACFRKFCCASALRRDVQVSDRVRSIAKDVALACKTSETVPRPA
In short: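 Cell-free binding using HEK293-derived receptor protein: radioligand displacement measured by filter scintillation 1 hour after dosing. Primary testing at 25 uM in duplicate, followed by singleton concentration series up to 50 uM; DMSO served as negative control.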

Measured: AC50

CCc1cc(C2=C(C(=O)O)N(c3ccccc3C(F)(F)F)S(=O)(=O)c3ccccc32)cc2c1OCO2
active: [1] 0.0451 µM | [2] 0.442 µM | [3] 17.1 µM | [4] 25 µM | [5] 3.08 µM | [6] 16.6 µM

Cn1cnc2c1c(=O)[nH]c(=O)n2C
inactive: [7] | [8]

CN(C)CCCN1c2ccccc2Sc2ccc(Cl)cc21
active: [4] 25 µM | [9] 14.5 µM | [6] 21.8 µM | [8] 8.89 µM

O=C(O)c1[nH]n(-c2ccc(S(=O)(=O)O)cc2)c(=O)c1N=Nc1ccc(S(=O)(=O)O)cc1
inactive: [11] | [12]
active: [10] 16.5 µM | [8] 5.69 µM

OCC(O)CO
inactive: [7]

CCN(CC)CCOc1ccc(C(=C(Cl)c2ccccc2)c2ccccc2)cc1
active: [10] 17.3 µM | [1] 29.1 µM | [2] 32.3 µM | [13] 2.53 µM | [14] 31.8 µM | [4] 9.71 µM | [7] 9.7 µM | [15] 28.9 µM and 7.41 µM and 31.3 µM | [6] 21.4 µM
inactive: [9]

CCCCC(CC)CO (stereo not drawn)
inactive: [3]
